High-throughput results as filed in PubChem BioAssay.
The full list was thinned out, with hits kept by preference.
VDR inhibitor: Inhibitors of the vitamin D receptor (VDR): qHTS; Vitamin D3 receptor (Homo sapiens), P11473; VDR-SRC2-3 peptide fluorescence polarization, 2 h; Potency, µM, without a hit: max response, negative = inhibition, hits mostly inhibitors; 0.93% of 400,000 active; note: % is set by controls: 0 for no effect and ±100 for the full control effect
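Measured by FP: displacement of SRC2-3 coactivator peptide from VDR by library compounds, following a two-hour ambient incubation.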
Glioma ERSR ind: qHTS for Inducers of the Endoplasmic Reticulum Stress Response (ERSR) in Human Glioma: qHTS | 0.02% of 420,000 active | Potency, µM, for inactives: at the top dose activation, most hits filed as activators | AID 602332, 2012 | U87-MG GRP78 promoter luciferase reporter, 16 h; note: series mostly up to about 76 µM; % of control where 0% means no effect; nearly all actives have a fitted effect of over 35% in size
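Stably transfected U87-MG human glioma cells carrying a GRP78-based luminescent sensor were seeded at 1000 cells/well, pin-dosed with compounds and incubated 16 h. Luciferase reagent was then added, and end-point luminescence was read after 10 min at room temperature.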
Sfp PPTase inh: qHTS Assay for Inhibitors of Bacillus subtilis Sfp phosphopantetheinyl transferase (PPTase) | 3.5% of 310,000 active | 4'-phosphopantetheinyl transferase ffp (Bacillus subtilis), Q9F4F7 | Potency, µM, inactives show largest response in the series, negative = inhibition, actives largely listed as inhibitors | Biochemical Sfp PPTase activity, qHTS;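 note: the enzyme is Sfp with the accession as filed and its product quenches rhodamine fluorescence; 0% = enzyme reaction without inhibitor and -100% = no enzyme wells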
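Buffer: 50 mM Hepes-Na pH 7.6, 10 mM MgCl2, 0.01% Nonidet P-40, 0.01% BSA. Enzyme 15 nM, pre-exposed to compound 15 min; substrates then added and fluorescence change tracked over 30 min.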
ALOX12 inh: Primary qHTS assay for inhibitors of human arachidonate 12S-lipoxygenase (ALOX12): Round 2. AID 1671190, 2021. Polyunsaturated fatty acid lipoxygenase ALOX12 (Homo sapiens), P18054. purified 12hLO, xylenol orange hydroperoxide absorbance. Potency, µM (top dose mostly 108 µM), without a hit: top-dose activity change, negative = inhibition, usual class: inhibitors. 1.1% of 580,000 active; note: % is set by controls: 0 for no effect and ±100 for the full control effect
Target sequence (P18054 whole entry, looked up): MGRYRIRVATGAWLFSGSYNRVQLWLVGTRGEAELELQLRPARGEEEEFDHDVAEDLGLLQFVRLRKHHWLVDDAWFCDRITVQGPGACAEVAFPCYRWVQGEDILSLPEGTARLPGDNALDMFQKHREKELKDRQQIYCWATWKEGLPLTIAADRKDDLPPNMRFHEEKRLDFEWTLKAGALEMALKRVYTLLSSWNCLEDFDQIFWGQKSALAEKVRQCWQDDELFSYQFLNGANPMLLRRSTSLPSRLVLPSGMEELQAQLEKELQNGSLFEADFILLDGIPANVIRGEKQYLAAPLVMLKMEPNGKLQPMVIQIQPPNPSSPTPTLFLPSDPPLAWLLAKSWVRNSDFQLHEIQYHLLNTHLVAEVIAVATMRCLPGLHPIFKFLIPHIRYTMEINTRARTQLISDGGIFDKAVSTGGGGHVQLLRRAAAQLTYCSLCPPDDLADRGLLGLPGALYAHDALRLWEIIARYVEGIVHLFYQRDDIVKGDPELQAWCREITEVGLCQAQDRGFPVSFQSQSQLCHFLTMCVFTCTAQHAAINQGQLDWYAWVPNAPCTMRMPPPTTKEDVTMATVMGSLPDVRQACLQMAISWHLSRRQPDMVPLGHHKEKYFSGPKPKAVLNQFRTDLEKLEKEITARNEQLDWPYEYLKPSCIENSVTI
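Purified human 12hLO at 150 nM in 25 mM Hepes, 0.01% Triton X-100, pH 7.0, preincubated 15 min at room temperature with compound. Reaction started with 40 uM arachidonic acid, 30 min at room temperature. Hydroperoxide measured by Fe-xylenol orange, 573/405 nm absorbance ratio.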
G9a inh: qHTS Assay for Inhibitors of Histone Lysine Methyltransferase G9a. Histone-lysine N-methyltransferase EHMT2 (Homo sapiens), Q96KQ7. G9a H3K9 monomethylation, AlphaScreen, 2 h. Potency, µM (titrated, usually from 102 µM), for inactives: at the highest dose activity, negative = inhibition, hits mostly inhibitors. 8.8% of 350,000 active; note: % is set by controls: 0 for no effect and ±100 for the full control effect; nearly all actives have a fitted effect of over 75% in size
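AlphaScreen read-out: biotin-H3K9 peptide (500 nM) methylation by 20 nM enzyme with 20 uM SAM, 2 h at room temperature after 15 min compound preincubation; anti-monomethyl H3K9 antibody plus donor/acceptor beads, 10 min dark.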
* = called active by the depositor; ? = inconclusive; · = not tested or not shown; ! = not active in a repeat; [ ] = dose if it differs, or a comment. Calls come from the whole dose curve; as a rule, active = well fitted curve in the direction sought with a large enough effect; inconclusive = small, poorly fitted or top-dose-only effect, or another doubt; inactive = no such curve, though single readings can be large; an effect the other way counts as inactive or inconclusive. Potency is the fitted concentration of half-maximal effect.

SMILES	VDR inhibitor	Glioma ERSR ind	Sfp PPTase inh	ALOX12 inh	G9a inh
Cc1[nH]c2ccc(C(=O)OCC(=O)N3CCCC3=O)cc2c1C	·	·	·	-5%	·
Cc1nc(N)sc1-c1csc(Nc2cccc(O)c2)n1	?	5%	-21%	?	45µM*
CCn1c(CSc2nnc3ccccn23)nc2cc(C(=O)O)ccc21	?	-7%	8%	?	-1%[59 µM]
COc1ccc(OC2CN(Cc3ccc(C(F)(F)F)cc3)C2)cc1	·	·	·	5%[6.33 µM]	·
CCn1c(-c2ccccc2)csc1=Nc1ccc(S(=O)(=O)O)cc1	?	-10%	16%	2%	18µM*
O=C(/C=C/c1ccco1)Nc1ccc(F)cc1	0%	·	·	7%	-24%[12.7 µM]
Cc1cc(/C=N/Nc2nc(N)ncc2[N+](=O)[O-])c(C)n1-c1ccccc1F	·	·	50µM*	·	28%[59 µM]
CCC(CC)=N/N=C/c1c(O)n(CC)c2cc(C3=NNC(=O)CC3)ccc12	-4%	-4%	?	0%	3.5µM*
c1cncc(-c2csc(NCc3ccco3)n2)c1	0%	1%	-1%	0%	13%[12.7 µM]
CSc1ncccc1C(=O)NCC(=O)Nc1ccc(F)c(F)c1	-8%	-1%	-1%	0%	3.2µM*
COc1cc(S(=O)(=O)N2CCOCC2)ccc1NC(=O)CSc1nnc(N)s1	-4%	-3%	3%	0%	45µM*
Cc1ccc(NC(=O)CC2C(=O)Nc3nc(-c4ccccc4)nn32)cc1C (configuration not stated)	·	·	·	-10%	·
COc1cccc(C#Cc2c(CO)[nH]c3ccccc23)c1	-14%	1%	·	50µM*	7%[0.501 µM]
Cc1ccccc1C(=O)Oc1ccc(Cl)cc1C(=S)N1CCOCC1	-7%	-4%	-1%	4%	-5%
COC(=O)c1cc(-c2ccc(C)c(C)c2)nc2ccccc12	·	·	·	0%	·
CCOC(=O)c1ccc2c3c(cccc13)CC2	·	·	·	-10%	·
COc1ccc(-c2cccc(-c3nc4ccc(Cl)cn4c3NC3CCCCC3)c2)cc1	-13%	-4%	·	7.1µM*	·
CC/C(=N\NC(=S)Nc1ccc(OC)cc1)c1ccc(OC(F)F)cc1	-2%	-2%	1%	35µM*	40µM*
CCOC(=O)c1cc(-c2ccc(/C=C3/C(=O)NC(=O)C(C#N)=C3C)o2)ccc1Cl	?	-1%	50µM*	?	35µM*
CCOC(=O)c1[nH]c(C)c(C(=O)NC2CCCCC2)c1C	-9%	0%	5%	435%	79µM*
CCC(CC)C(=O)Nc1c(C)n(C)n(-c2ccccc2)c1=O	-11%	-5%	6%	-4%	-4%
CC(=O)c1c(C)nc(-c2cccc([N+](=O)[O-])c2)n1O	-14%	-4%	?	?	?
COC(=O)CCSCC(=O)Nc1ccc(S(=O)(=O)N2CCOCC2)cc1OC	-14%	1%	1%	8%	9%
O=C(O)Cc1ccc2c(c1)[nH]c1ccc(Br)cc12	·	·	·	-56%	·
Nn1c(SCC(=O)NCc2ccc(Cl)cc2)nnc1-c1ccco1	·	·	·	-9%	·
SMILES	VDR inhibitor	Glioma ERSR ind	Sfp PPTase inh	ALOX12 inh	G9a inh
O=C(Cc1nc2ccccc2s1)c1ccc(O)cc1O	·	·	50µM*	·	?
COc1ccc(C(CCNCc2ccc(F)cc2)c2ccc(F)cc2)cc1 (configuration not stated)	-5%	-8%	56µM*	?	?
CC(=O)Oc1ccc(N2C(=O)C3C4C=CC(O4)C3C2=O)cc1 (configuration not stated)	-15%	5%	35µM*	24%	3.5µM*
CCOC(=O)C1=C(C)N=c2s/c(=C\c3cccc(OCC(=O)O)c3)c(=O)n2C1c1ccccc1OC (configuration not stated)	?	-2%	79µM*	3%	40µM*
CC(CN1CCN(C/C=C/c2ccccc2)CC1)c1ccccc1 (configuration not stated)	-4%	-1%	-12%	0.79µM*	-3%[0.501 µM]
O=C(NNC1=NS(=O)(=O)c2ccccc21)c1ccc([N+](=O)[O-])cc1	-4%	-10%	-22%	-21%	35µM*
COc1ccc(-c2cc(-c3n[nH]c(=S)n3-c3cccc4ccccc34)[nH]n2)cc1	-14%	-3%	1%	?	35µM*
Cc1cc(-c2nc3ccccc3c(=O)o2)ccc1[N+](=O)[O-]	-5%	2%	-4%	0%	-28%
COc1ccc(NC(=O)c2c(C)nc3n2CCC(Nc2ccc(F)cc2)C3)cn1 (configuration not stated)	·	·	·	5%[176 µM]	·
Cn1c(=O)[nH]c(=O)c2c1nc(NN)n2CCOc1ccccc1	-1%	-6%	25µM*	0%	11µM*
CN(C)Cc1nnc(C2CC(NC(=O)c3cc(-c4ccsc4)n[nH]3)C2)n1C (configuration not stated)	·	·	·	91%	·
O=C(Nc1cccc(F)c1)/C(=C\c1ccco1)NC(=O)c1cccs1	-6%	-9%	56µM*	?	?
CC(=O)Oc1cc(OC(C)=O)c2c(c1)OC(c1ccc(OC(C)=O)c(OC(C)=O)c1)C(OC(C)=O)C2 (configuration not stated)	7%	-3%	-6%	·	·
CCc1noc(-c2ccn3c(CNC(=O)C(CC)c4ccccc4)nnc3c2)n1 (configuration not stated)	·	·	·	34%	·
Cc1nn(S(=O)(=O)c2ccc(C(C)C)cc2)c(C)c1S(=O)(=O)N1CCCCCC1	14%	-2%	·	?	2%[59 µM]
CCc1ccc2c(CN(C)CCOc3ccc(F)cc3)cc(=O)oc2c1	·	·	·	45µM*	·
N#Cc1ccc(OCC(O)CSc2ccc(O)cc2)cc1 (configuration not stated)	·	·	·	-21%	·
Cc1ccc(C(c2c(C)nn(-c3ccccc3)c2N)c2c(C)nn(-c3ccccc3)c2N)cc1	7%	0%	-13%	-2%	-13%[59 µM]
Cn1c(=O)c2c(ncn2CCC(=O)Nc2cccc(C(N)=O)c2)n(C)c1=O	·	·	·	-5%	·
COc1ccc(-n2ccn(CC(=O)Nc3c(C)cc(C)cc3C)c2=O)cc1	·	·	·	3%	·
COc1ccc(OC)c(NC(=O)C2CCN(S(=O)(=O)c3ccc4c(c3)OCCO4)CC2)c1	-20%	-4%	·	-19%	50µM*
COc1cc(/C=C/c2cc[n+](C)cc2)ccc1OCC(=O)Nc1ccc(Cl)c(Cl)c1	-15%	-3%	-58%	50µM*	?
Cc1cccc(C)c1NC(=S)NC(C)(C)CO	7%	0%	10%	107%	?
COc1cccc(C(=O)NCCNC(=O)c2cn(C)c3ccccc23)c1	·	·	·	3%	·
COc1cc(SC)ccc1C(=O)Oc1ccc(C(C)(C)C)cc1	·	·	·	-28%	·
